This is part of a sample that, as a whole, favours compounds with a hit. Of some 83,000 tested, about 20% had one in any assay.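 Interpretation: 100, growth as untreated; towards 0, rising growth inhibition; 0, no net growth; 0 to -100, cell death. Compounds scoring below 10 were considered active.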 Unmarked numbers belong to inactive results. Activity calls are given as the source filed them.
Legend:
Assay in all cases: NCI-60 one-dose screen, 48 h (100 = growth as untreated, 0 = no growth, -100 = all killed)
Conditions in all cases: 10 µM
HT29 colon = system: HT29 colon
SNB-75 CNS = system: SNB-75 CNS
SNB-19 CNS = system: SNB-19 CNS
U251 CNS = system: U251 CNS
PC-3 prostate = system: PC-3 prostate
SK-MEL-5 melanoma = system: SK-MEL-5 melanoma
UACC-62 melanoma = system: UACC-62 melanoma
LOX IMVI melanoma = system: LOX IMVI melanoma
SK-MEL-28 melanoma = system: SK-MEL-28 melanoma
SK-MEL-2 melanoma = system: SK-MEL-2 melanoma
EKVX NSCLC = system: EKVX NSCLC
SN12C renal = system: SN12C renal
TK-10 renal = system: TK-10 renal
ACHN renal = system: ACHN renal
CAKI-1 renal = system: CAKI-1 renal
CCRF-CEM leukemia = system: CCRF-CEM leukemia
MOLT-4 leukemia = system: MOLT-4 leukemia
SR leukemia = system: SR leukemia
UO-31 renal = system: UO-31 renal
A498 renal = system: A498 renal

**Q.** Which results are given for COc1cc2c(cc1OCCCCCCN1CCN(CC(=O)Nc3ccc(Cl)cc3C(=O)c3ccccc3Cl)CC1)N=CC1CCCN1C2=O (stereo not drawn)?
**A.** growth (HT29 colon): -56.8% (active); growth (SNB-75 CNS): -84.5% (active); growth (SNB-19 CNS): -77.7% (active); growth (U251 CNS): -100% (active); growth (PC-3 prostate): -100% (active); growth (SK-MEL-5 melanoma): -100% (active); growth (UACC-62 melanoma): -98.7% (active); growth (LOX IMVI melanoma): -93.9% (active); growth (SK-MEL-28 melanoma): -85.8% (active); growth (SK-MEL-2 melanoma): -69.6% (active); growth (EKVX NSCLC): -93.2% (active); growth (SN12C renal): -90.2% (active); growth (TK-10 renal): -98.8% (active); growth (ACHN renal): -100% (active); growth (CAKI-1 renal): -98.8% (active); growth (CCRF-CEM leukemia): -66.3% (active); growth (MOLT-4 leukemia): -64% (active); growth (SR leukemia): -70.2% (active)

**Q.** With Cc1cc(C)c(NC(=O)c2sc3nc4c(cc3c2N)C(=O)CCC4)c(C)c1 as the compound, how does the growth (HT29 colon) read?
**A.** 0.48% (active)

**Q.** And the growth (SNB-75 CNS)?
**A.** 0% (active)

**Q.** What about the growth (SNB-19 CNS) of the same compound?
**A.** 40.2%

**Q.** And the growth (U251 CNS)?
**A.** 21.1%

**Q.** And the growth (PC-3 prostate)?
**A.** 23.5%

**Q.** What about the growth (SK-MEL-5 melanoma) of the same compound?
**A.** 11.3%

**Q.** What about the growth (UACC-62 melanoma) of the same compound?
**A.** 23.2%

**Q.** What about the growth (LOX IMVI melanoma) of the same compound?
**A.** 50.6%

**Q.** And the growth (SK-MEL-28 melanoma)?
**A.** 56%

**Q.** And the growth (SK-MEL-2 melanoma)?
**A.** 36.1%

**Q.** And the growth (EKVX NSCLC)?
**A.** 54.4%

**Q.** And the growth (UO-31 renal)?
**A.** 56.9%

**Q.** What about the growth (TK-10 renal) of the same compound?
**A.** 44.8%

**Q.** And the growth (ACHN renal)?
**A.** 55.3%

**Q.** What about the growth (CAKI-1 renal) of the same compound?
**A.** -22.2% (active)

**Q.** What about the growth (A498 renal) of the same compound?
**A.** -7.37% (active)

**Q.** What about the growth (CCRF-CEM leukemia) of the same compound?
**A.** 22.1%

**Q.** And the growth (MOLT-4 leukemia)?
**A.** 43%

**Q.** And the growth (SR leukemia)?
**A.** 10.5%

**Q.** What does the source list for COc1ccc(OC)c(/C=C/c2nnc(Nc3ccc(Cl)cc3)o2)c1?
**A.** growth (HT29 colon): 76.9%; growth (SNB-75 CNS): 15.8%; growth (SNB-19 CNS): 84.9%; growth (U251 CNS): 41.8%; growth (PC-3 prostate): 74.9%; growth (SK-MEL-5 melanoma): 69.8%; growth (UACC-62 melanoma): 75.8%; growth (LOX IMVI melanoma): 67.7%; growth (SK-MEL-28 melanoma): 92.1%; growth (SK-MEL-2 melanoma): 101%; growth (EKVX NSCLC): 68.1%; growth (SN12C renal): 44.9%; growth (UO-31 renal): 4.98% (active); growth (TK-10 renal): 39.1%; growth (ACHN renal): 32.6%; growth (CCRF-CEM leukemia): 90.1%; growth (MOLT-4 leukemia): 89.7%; growth (SR leukemia): 78.9%

**Q.** Which results are given for CS(=O)(=O)Nc1ccc(Nc2c3ccccc3nc3cc([N+](=O)[O-])ccc23)cc1?
**A.** growth (HT29 colon): 11.8%; growth (SNB-75 CNS): 41.3%; growth (SNB-19 CNS): 43.3%; growth (U251 CNS): 21%; growth (PC-3 prostate): 44.4%; growth (SK-MEL-5 melanoma): 13.5%; growth (UACC-62 melanoma): 32.2%; growth (LOX IMVI melanoma): -27.1% (active); growth (SK-MEL-28 melanoma): 43.4%; growth (SK-MEL-2 melanoma): 23.3%; growth (SN12C renal): 20.3%; growth (UO-31 renal): 16.6%; growth (TK-10 renal): 16%; growth (ACHN renal): 12.6%; growth (CAKI-1 renal): 37.7%; growth (A498 renal): 45.4%; growth (CCRF-CEM leukemia): 2.39% (active); growth (MOLT-4 leukemia): 4.17% (active)

From PubChem BioAssay (NCI)
